From PubChem
Rows were chosen to be rich in hits. Some 0.88% of all compounds tested hit in one or more screens of this group.
WRN helicase inh – inhibitors of human WRN helicase | Q14191 | WRN helicase unwinding, fluorescent forked duplex, kinetic | Potency, µM (top dose mostly 114 µM), for inactives: at the top dose activity change, negative = inhibition, most hits filed as inhibitors | AID 651768 | hit rate 0.46% among 360,000; further: on the % scale 0 is the no-effect control and ±100 the full control effect; nearly all actives have a fitted effect of over 55% in size
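Primary qHTS, 1536-well format. 20 nM WRN + compound, 15 min RT; start with 100 nM forked fluorophore/quencher duplex, 2 mM ATP (final); kinetic read ex 525/em 598 nm.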
RECQ1 helicase – RECQ1 (human) helicase inhibition | P46063 | Potency, µM (series often up to 57.3 µM), for the others: at the highest dose activity, negative = inhibition, most hits filed as inhibitors | hit rate 0.54% among 240,000 | RECQ1 DNA unwinding, red fluorescence kinetic read;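 further: plate controls were vehicle for no effect and no enzyme for full effect; nearly all actives have a fitted effect of over 30% in size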
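RECQ1T1 50 nM; forked duplex (20 bp + 30-nt ss tails) 200 nM, ATP 2 mM final; pH 8.0, 2 mM MgCl2, 2.5 ug/ml poly(dI-dC); 15 min compound preincubation; discontinuous kinetic read over 2 h at RT.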
APEX1 inh – inhibitors of human APE1 endonuclease. P27695. recombinant APE1, TAMRA/BHQ-2 abasic DNA cleavage fluorescence. Potency, µM (top dose mostly 65.8 µM), inactives show at the top dose activity change, negative = inhibition, usual class: inhibitors. hit rate 0.35% among 350,000. AID 2517;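 further: plate controls were vehicle for no effect and reference inhibitor for full effect; nearly all actives have a fitted effect of over 55% in size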
Target sequence (P27695 whole entry, looked up): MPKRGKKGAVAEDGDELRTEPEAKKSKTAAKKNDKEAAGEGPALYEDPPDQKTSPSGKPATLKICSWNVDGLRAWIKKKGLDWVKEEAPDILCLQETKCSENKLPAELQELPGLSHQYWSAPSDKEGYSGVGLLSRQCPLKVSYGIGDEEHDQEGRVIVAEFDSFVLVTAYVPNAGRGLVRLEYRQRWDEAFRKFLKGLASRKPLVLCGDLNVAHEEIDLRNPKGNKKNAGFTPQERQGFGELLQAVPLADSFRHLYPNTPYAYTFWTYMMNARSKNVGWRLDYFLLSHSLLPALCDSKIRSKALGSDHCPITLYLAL
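Substrate: short duplex with […] THF abasic site, 5'-TAMRA and 3'-BHQ-2, 50 nM final. APE1 at 0.75 nM, preincubated 15 min RT with compound. Fluorescence increase from first to third read measured activity.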
ERG-DNA inh – blocks human ERG Ets domain binding to DNA. P11308. fluorescence polarization, His-ERG Ets domain / labelled DNA. Potency, µM (top dose mostly 76.9 µM), for inactives: at the highest dose FP activity, negative = inhibition, most hits filed as inhibitors. hit rate 0.028% among 370,000. AID 624246; active means well fitted inhibition curve with a large enough effect in the polarisation, with a control signal flat; inconclusive means small, poorly fitted or top-dose-only effect, or effect the other way, or a change in a side signal; inactive means no such curve, though single readings can be large or run the other way; the % refers to the polarisation;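 further: polarization taken with two DNA probes labelled with fluorescein and Texas red; % of control where 0% means no effect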
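His-tagged ERG Ets domain (1 uM in the protein solution; 300mM KCl, 50mM Tris-HCl, 1mM EDTA, 1mM DTT, pH 7.5) received compound, then a probe mix of 5 nM fluorescein-DNA and 100nM Texas-615-DNA. Fluorescence polarization was read for both dyes.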
GCN5L2 inh – inhibitors of human GCN5L2 histone acetyltransferase. AID 504327. hit rate 0.21% among 390,000. Potency, µM (doses to about 58.9 µM), for inactives: top-dose activity change, negative = inhibition, hits mostly inhibitors. GCN5L2 HAT assay, ThioGlo1 CoA-SH fluorescence. Q92830; further: on the % scale 0 is the no-effect control and ±100 the full control effect
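Enzyme at 20nM final was mixed with library compounds for 15 min at room temperature. Peptide H3(1-25) at 75uM, acetyl-CoA at 70uM and ThioGlo1 at 50uM were then added. Plates were read immediately and after 20 min (Ex340nm/Em540nm).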
BLM inh – Bloom syndrome helicase (human) inhibition; recombinant BLM DNA unwinding, fluorescence dequenching; Potency, µM (highest dose often 56.1 µM), for inactives: top-dose activity change, negative = inhibition, usual class: inhibitors; hit rate 0.2% among 350,000; AID 2528;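 further: plate controls were vehicle for no effect and no enzyme for full effect; nearly all actives have a fitted effect of over 35% in size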
* hit, by the source's call; i = inactive; ? = inconclusive; / = no result given; ! = not active in a repeat; [ ] = another dose, or the depositor's remark. Unless noted, the call rests on the fitted dose curve; in most records, active means well fitted curve in the direction sought with a large enough effect; inconclusive means small, poorly fitted or top-dose-only effect, or another doubt; inactive means no such curve, though single readings can be large; an effect the other way counts as inactive or inconclusive. Potency means the concentration at half of the fitted maximal effect.

SMILES	WRN helicase inh	RECQ1 helicase	APEX1 inh	ERG-DNA inh	GCN5L2 inh	BLM inh
Oc1ccc2c(c1)OCC1(O)Cc3cc(O)c(O)cc3C21 (centres undefined)	8.9µM*	-3%	-1%	13µM*	-9%	-2%
C/C(=N\NC(=O)c1cc(O)ccc1O)c1cccc(NC(=O)c2ccc(Cl)cc2)c1	40µM*	/	-19%	-5%	-19%	-16%
COc1ccccc1-c1cc(NCc2cnc(C)cn2)ncn1	/	-10%	3%	/	20µM*	-3%
Cn1ncc(S(=O)(=O)Cc2ccccc2)c(Br)c1=O	/	/	/	/	-20%	/
CC1=CC(C)(C)N2C(=O)C(=Nc3ccc(O)cc3)c3cccc1c32	?	-29%	?	?	0%	32µM*
CCCCCCCC/C=C/CCCCCCCC(=O)NCCOP(=O)(O)O	/	-12%	-8%	/	7.1µM*	0%
COc1ccc(S(=O)(=O)N2CCN(c3ccccc3F)CC2)cc1-c1noc(C)n1	/	/	/	3%	16µM*	-13%
Cc1ccn2c(Nc3ccc(C(C)C)cc3)c(-c3cccs3)nc2c1	/	/	/	-6%	-10%	-4%
CC(=O)C(Cc1ccccc1)(Cc1ccccc1)C(C)=O	-6%	/	-7%	-2%	-12%	-4%
CO/N=C1/c2cc(OC)ccc2O[C@@H](c2cccc(OC)c2)[C@H]1O	/	4%[11.5 µM]	23%[12.4 µM]	/	/	6%[12.4 µM]
O=S(=O)(Nc1c(S(=O)(=O)c2ccccc2)c2nc3ccccc3nc2n1C1CCCCC1)c1ccccc1	-33%	-10%	15%	/	-17%	10µM*
CN1CCN(c2ncc3nc(-c4cc(F)cc(F)c4)c(=O)n(CCC#N)c3n2)CC1	/	16%	-1%	/	25µM*	-10%
CC1(C(=O)NS(=O)(=O)c2ccccc2OC(F)(F)F)CCN1C(=O)c1ccco1 (centres undefined)	6%[57.1 µM]	/	/	/	/	/
COc1ccc(O[C@H]2C=C[C@@H](c3ccccc3)O[C@H]2CO/N=C\C[C@@H]2C=C[C@H](OC(C)=O)[C@H](COC(C)=O)O2)cc1	/	i[11.5 µM]	?	/	/	-2%[12.4 µM]
O=C(Nc1ccccc1C(=O)Nc1nccs1)c1ccccc1	3%	/	/	/	/	/
COP(=O)(OC)c1ccc(NCc2cc(O)ccc2O)cc1	56µM*	/	/	/	/	/
C=C(C)C(=O)Nc1cccc(C2=NOC3(C2)C[C@@H](C(N)=O)N(C(=O)C(=C)C)C3)c1 (some centres undefined)	-8%[11.6 µM]	i	-4%	-13%	0%	-2%
CC(Oc1ccccc1)C(=O)Nc1ccc(S(=O)(=O)N2CCN(C)CC2)cc1 (centres undefined)	9%	/	-3%	?	1%	/
COc1ccc(/C=C2/CCC(CN3CCOCC3)C2=O)cc1 (centres undefined)	14µM*	/	/	-10%	/	/
Cc1nc(-c2ccc(S(=O)(=O)Nc3cc(Cl)ccc3C)cc2)co1	/	/	/	0%	-5%	-3%
CCS(=O)(=O)C1=NN2C(=N)/C(=C\c3ccc(SCc4ccco4)o3)C(=O)N=C2S1	56µM*	?	?	141%	-25%	-11%
CCc1ccc(C(=O)c2cn(CC(=O)Nc3cc(F)ccc3F)c3nc(C)ccc3c2=O)cc1	/	/	/	9%	-23%	-9%
O=C1C(O)=C(O)C(=O)C(O)=C1O	/	-17%	10µM*	/	-3%	?
N#C/C(=C\c1ccc(N2CCCCC2)o1)C(=O)Nc1cccc(Br)c1	89µM*	4%	-12%	?	1%	-10%
COc1cc(OC)cc(-c2c(-c3cccs3)c3cc(Br)ccc3n2C)c1	1%	/	-1%	0%	-25%	/
SMILES	WRN helicase inh	RECQ1 helicase	APEX1 inh	ERG-DNA inh	GCN5L2 inh	BLM inh
O=C1N=C(N2CCOCC2)S/C1=C/c1ccc(-c2ccc(F)cc2)o1	-1%	-7%	-6%	2%	22µM*	-12%
O=c1cc(-c2ccc(O)cc2O)oc2ccccc12	/	-5%	-4%	/	/	2%
CN1C(=O)/C(=C/c2ccc(-c3ccccc3[N+](=O)[O-])o2)SC1=Nc1ccc(Cl)c(C(=O)O)c1	56µM*	-5%	10%	2%	32%	-4%
O=C1C2=C(C(=O)c3ccccc31)C1O[C@](CCCCN3C(=O)c4ccccc4C3=O)(Cc3c1ccc1ccccc31)O2	/	/	?	/	-2%[12.7 µM]	-6%[12.4 µM]
C[C@H](N)C(=O)NCC(=O)N[C@H]1CSSC[C@@H](C(=O)O)NC(=O)[C@H](CO)NC(=O)[C@H]([C@@H](C)O)NC(=O)[C@H](Cc2ccccc2)NC(=O)[C@H]([C@@H](C)O)NC(=O)[C@H](CCCCN)NC(=O)[C@H](Cc2c[nH]c3ccccc23)NC(=O)[C@H](Cc2ccccc2)NC(=O)[C@H](Cc2ccccc2)NC(=O)[C@H](CC(N)=O)NC(=O)[C@H](CCCCN)NC1=O	/	/	/	/	49%	/
COc1ccc(-c2ccc3c(=O)cc(-c4ccsc4)oc3c2)cn1	50µM*	/	-28%	61%	?	/
NC(=O)c1ccc(NC(=O)COC(=O)CC2Sc3ccccc3NC2=O)cc1 (centres undefined)	-14%	/	42%	7%	-6%	/
CCOC(=O)c1ccc(NC(=O)c2cc(=O)c3ccc(C)c(C)c3o2)cc1	/	/	/	0%	-11%	1%
Cc1c(Br)cc(C(=O)O)c(C)c1C	9%[57.1 µM]	0%	0%	12%	3%	-1%
NC(=S)N=Nc1c(O)cc(O)c2[nH]c(=O)ccc12	16µM*	/	/	/	/	/
Cn1c2ccccc2c(=O)c2ccc(NCCc3cccs3)cc21	-8%	/	-14%	-1%	10µM*	/
CCOc1ccc2nc(N3C(=O)/C(=C/c4ccc(Cl)cc4)NC3=S)sc2c1	1%	-11%	2%	-8%	2%	28µM*
Cc1ccc(C)c(S(=O)(=O)NCc2ccncc2)c1	2%	i	-3%	-5%	3.2µM*	1%
N/C(=N\OC(=O)c1ccc(F)cc1)c1ccc(Br)cc1	0%	4%	1%	-4%	3%	-1%
NC(Cc1cc(I)c(Oc2ccc(O)c(I)c2)c(I)c1)C(=O)O (centres undefined)	/	i	?	/	0%	3%
O=S(=O)(c1ccc(NC(=S)N/N=C/c2ccc(O)c(O)c2)cc1)N1CCOCC1	-27%	?	13µM*	-2%	-13%	-19%
CCOC(=O)C(=CNc1ccc(Cl)cn1)C(=O)OCC	1%	-7%	-1%	4%	-1%	-6%
